# Assay outcomes from PubChem.
# aSyn 5UTR act – Activators via SNCA 5'UTR binding, MLPCN; 7.1% of 300,000 active; alpha-synuclein 5'UTR reporter, activators screen; activity score, % (tested at 7.5 µM), hits read low; in the data active = activity score below about -60%
# An asterisk follows results filed as active. Only a sample is shown.
SMILES,aSyn 5UTR act
Cc1ccc2nc(-c3ccc(NC(=O)CN4CCN(c5ccccn5)CC4)cc3)sc2c1,-146*
CNc1cnn(-c2ccc(C)cc2)c(=O)c1Cl,-86*
CC(=O)Cc1nsc(Nc2ccc(C)cc2)n1,-93*
O=c1[nH]c2ccccc2nc1CCc1ccccc1,-90*
Cc1ccc(C)c(NC(=S)c2ccccn2)c1,-114*
CNC(=O)c1cc2c(s1)-c1ccccc1CC2,-133*
COc1cccc(N2CCN(C(=O)c3ccc4nc(N5CCC(C)CC5)sc4c3)CC2)c1,-157*
Cc1ccc(NC(=O)Cc2ccc(F)cc2)cc1,-81*
COc1ccc2c(c1OC)C(=O)N(c1ccc(F)cc1)C2,-159*
CCOc1ccc(-c2cc(C(=O)N3CCN(c4ccccn4)CC3)c3ccccc3n2)cc1,-68*
O=C(Nc1ccc(O)cc1)c1cc2ccccc2c(=O)s1,-114*
O=C1c2ccccc2C(=O)C1c1ccnc2ccccc12,89
CNc1sc(C(=O)c2ccccc2F)c(N)c1-c1nc2ccccc2s1,-84*
CNC(=O)c1cccnc1Nc1cccc(C(F)(F)F)c1,-148*
COc1cc(C(C#N)N2N=C(c3ccccc3)CC2c2ccccc2)ccc1O (stereo not given),-142*
Cn1c(CNc2nc3ccccc3n2C)nc2ccccc21,-81*
O=C(N/N=C1/CC2C=CCC12)c1cccs1 (stereo not given),-75*
Nn1c(SCc2ccccc2)nnc1-c1ccccn1,-70*
CC(=O)Nc1ccc(SCCCC(=O)c2ccccc2)cc1,-161*
CSc1nnc(NC(=O)c2ccc3c(c2)OCO3)s1,81
Cc1oc(-c2ccc(Cl)cc2)nc1CS(=O)CC(=O)NCCCN1CCCC(C)C1 (stereo not given),-91*
COc1cccc(NC(=O)CNC(=O)c2ccccc2)c1,-66*
O=C(COC(=O)c1ccccc1[N+](=O)[O-])c1ccc(C2CCCCC2)cc1,-76*
CN(C)c1ccc(-c2ccccc2)nn1,-148*
COc1cccc(/C=N/Nc2ncnc(Cl)c2N)c1O,89
SMILES,aSyn 5UTR act
Nc1c(-c2ccc(Cl)cc2)cnc2c(-c3ccccc3)cnn12,-205*
COc1ccc2nc(NC(=O)CSc3nnc(C)s3)sc2c1,-78*
CCC1(c2ccc(Cl)cc2)NC(=S)N(c2ccc(C)c(C)c2)N1 (stereo not given),-67*
Clc1ccc(Oc2cnc3ccccc3n2)cc1,-80*
O=C(CSc1ccccn1)Nc1ccc2c(c1)CCC2,-77*
Cc1ccc(NC(=O)C(=O)c2c[nH]c3ccccc23)cc1,-169*
CCc1cc2c(=O)n3c(nc2s1)-c1[nH]c2ccc(OC)cc2c1CC3,-103*
CS(=O)(=O)Nc1ccc(C(=O)NCCc2ccccc2)cc1,-125*
COc1ccccc1NC(=O)Cn1c(CN2CCCCC2)nc2ccccc2c1=O,-63*
C(=C\c1nc(N2CCCC2)c2ccccc2n1)/c1ccccc1,-106*
Cc1cc(C)nc(SC2=CS(=O)(=O)c3ccccc32)n1,-120*
O=c1sc(/C=N/Nc2ccccc2)c(Cl)n1Cc1ccccc1,-84*
CC(C)Oc1ccc(C(=O)Nc2nc3ccccc3[nH]2)cc1,81
Cc1cccc(CSC2=NN3CCCC(=O)N=C3S2)c1,-69*
C/C(=N\NC(=O)c1ccco1)c1cc2ccccc2o1,-94*
COC(=O)c1ccc(/C=C2\Oc3ccccc3NC2=O)cc1,-110*
COc1cccc(N2C(C(C)=O)=NN(c3ccccc3)C2c2ccc(N3CCOCC3)cc2)c1 (stereo not given),-82*
COCCNc1oc(-c2ccc(Cl)cc2)nc1C#N,-162*
N#CC1=C(N)NC(SCc2ccc(F)cc2)=C(C#N)C12CCCCC2,-83*
Cc1cc(NC(=O)C(C)C)n(-c2nc3ccccc3s2)n1,-78*
CCOCCCNC(=O)c1cc2c(-c3ccc(Cl)cc3)nn(C)c2s1,-62*
CCc1cc(C(=O)NNC(=S)NC2CCCCC2)cs1,-87*
C=CCc1ccc(OC(=O)NC2CCCCC2)c(OC)c1,-106*
O/N=C/c1cn(-c2ccccc2)nc1-c1ccc2c(c1)OCCO2,-72*
COC(=O)c1ccc2c(c1)C(C)(C)C(/C=C/c1ccccc1O)=[N+]2C,118
SMILES,aSyn 5UTR act
CC1Cc2nc(SCC(=O)Nc3ccc4c(c3)OCO4)n(Cc3ccccc3)c(=O)c2S1 (stereo not given),-95*
CCOC(=O)/C=C/c1cnn(-c2ccccc2)c1,-113*
CC(C)(C)c1ccc(C(=O)Nc2ccc(Cl)cc2)cc1,-110*
Nc1ccccc1C#CC(=O)c1ccccc1,-90*
COc1ccccc1C(=O)CC(=O)c1ccccc1,-114*
Brc1ccc(-c2nnc(Cc3ccccc3)o2)cc1,-169*
O=C1C2C3C=CC(C3)C2C(=O)N1/N=C/c1cn(Cc2ccccc2)c2ccccc12 (stereo not given),66
CC(C)(C)NC(=O)C(c1ccncc1)N(Cc1ccco1)C(=O)c1ccc(-c2ccccc2)[nH]1 (stereo not given),-83*
COc1ccc(C(=O)O/N=C(\N)c2ccc(OC)c(OC)c2)c(OC)c1,-96*
O=C(N/N=C/c1ccc[nH]1)c1ccc(Cl)cc1,-121*
O=C(Nc1ccccc1O)c1ccc(Cl)cc1,-255*
O=C(NC(=S)Nc1ccc(CN2CCCCC2)cc1)c1cc2ccccc2o1,-68*
Cc1ccc(C(=O)COC(=O)c2cccc(NC(=O)c3ccc([N+](=O)[O-])cc3[N+](=O)[O-])c2)cc1,-162*
CS(=O)(=O)c1ccc(Cl)c(NC(=O)CCl)c1,-88*
C=COCCNC(=O)Nc1ccc(Cl)c(Cl)c1,-127*
Cc1cc(C(=O)NNC(=S)NC(=O)/C=C/c2ccccc2Cl)n[nH]1,-94*
C/C(=N\NC(=O)c1cccc(O)c1)c1ccc(NC(=O)Cc2ccccc2)cc1,-85*
COc1ccc(C2CC(c3ccc4ccccc4c3OC(C)=O)=NN2C(C)=O)cc1 (stereo not given),-203*
CC1CC(C)CN(CCCNC(=O)c2ccc3nc(N4CCOCC4)sc3c2)C1 (stereo not given),-113*
CCCCC(=O)Nc1ccccc1Oc1ccccc1,-123*
c1ccc(Cc2nc(-c3ccccn3)no2)cc1,-98*
c1ccc(-c2cnnc(N3CCCCC3)n2)cc1,-140*
COc1cc(OC)c(C2CC(=O)N3CN(c4ccc(C)cc4)CSC3=C2C#N)cc1OC (stereo not given),-127*
CC(=O)/C(=N/Nc1ccc(Br)cc1)N1CCCc2ccccc21,61
NS(=O)(=O)c1ccc(N/C=C\C(=O)c2ccc(F)cc2)cc1,-118*
SMILES,aSyn 5UTR act
CN1CCc2c(sc3c2C(=O)NC(c2cccs2)N3)C1 (stereo not given),-103*
Cn1c2c(c(=O)n(C)c1=O)C(C(F)(F)F)(C(F)(F)F)N=C(c1ccc(Cl)cc1)N2,99
O=c1cc(-c2ccccc2)[nH]c2ccc(F)cc12,87
CC1CCC(NC(=O)C(=O)Nc2ccc3c(c2)OCO3)CC1 (stereo not given),-114*
CCN(CC)c1ccc(NC(=O)Nc2ccccc2)cc1,-137*
COc1ccc(-c2noc(CCC(=O)Nc3cc(Cl)c(OC)cc3OC)n2)cc1,-65*
O=C(Nc1cnc2ccccc2c1)c1ccncc1,-110*
O=c1oc(Nc2ccccc2Cl)nc2ccccc12,-91*
COc1ccc(NC(=O)Nc2nc3c(s2)CCCC3)cc1,-155*
